# Target: AgAbp1
# Test: SPOT peptide array binding signal intensity (averaged, normalized) (arbitrary units (background-subtracted, floor 0; scale differs between SH3 domains)); higher = stronger binding of the SH3 domain to the peptide
# Procedure, shortened: (§1)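 E. coli BL21(DE3) was used to express GST-fused SH3 domains from four yeast species, which were then purified on glutathione Sepharose. These were incubated at 10 μg/ml in TBS-based blocking buffer overnight at 4°C on cellulose membranes carrying synthetic 15-mer peptides, in which cysteines were replaced by serines. Binding signal is the replicate average of normalized, background-subtracted spot intensity, in arbitrary units that differ between domains.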
row,Binder,SPOT peptide array binding signal intensity
1,FLIKFTPKFPQSIDH,11

# Target: AgBbc1
# Test: as above
# Procedure, shortened: as §1
row,Binder,SPOT peptide array binding signal intensity
1,FLIKFTPKFPQSIDH,89.8

# Target: AgBem1-D1
# Test: as above
# Procedure, shortened: as §1
row,Binder,SPOT peptide array binding signal intensity
1,FLIKFTPKFPQSIDH,681

# Target: AgBzz1-D1
# Test: as above
# Procedure, shortened: as §1
row,Binder,SPOT peptide array binding signal intensity
1,FLIKFTPKFPQSIDH,120

# Target: AgBzz1-D2
# Test: as above
# Procedure, shortened: as §1
row,Binder,SPOT peptide array binding signal intensity
1,FLIKFTPKFPQSIDH,229

# Target: AgCyk3
# Test: as above
# Procedure, shortened: as §1
row,Binder,SPOT peptide array binding signal intensity
1,FLIKFTPKFPQSIDH,165

# Target: AgFus1
# Test: as above
# Procedure, shortened: as §1
row,Binder,SPOT peptide array binding signal intensity
1,FLIKFTPKFPQSIDH,1690

# Target: AgHof1
# Test: as above
# Procedure, shortened: as §1
row,Binder,SPOT peptide array binding signal intensity
1,FLIKFTPKFPQSIDH,45

# Target: AgHse1
# Test: as above
# Procedure, shortened: as §1
row,Binder,SPOT peptide array binding signal intensity
1,FLIKFTPKFPQSIDH,1660

# Target: AgLsb1
# Test: as above
# Procedure, shortened: as §1
row,Binder,SPOT peptide array binding signal intensity
1,FLIKFTPKFPQSIDH,2.5

# Target: AgLsb4
# Test: as above
# Procedure, shortened: as §1
row,Binder,SPOT peptide array binding signal intensity
1,FLIKFTPKFPQSIDH,1180

# Target: AgMyo5
# Test: as above
# Procedure, shortened: as §1
row,Binder,SPOT peptide array binding signal intensity
1,FLIKFTPKFPQSIDH,1.5

# Target: AgNbp2
# Test: as above
# Procedure, shortened: as §1
row,Binder,SPOT peptide array binding signal intensity
1,FLIKFTPKFPQSIDH,669

# Target: AgRvs167
# Test: as above
# Procedure, shortened: as §1
row,Binder,SPOT peptide array binding signal intensity
1,FLIKFTPKFPQSIDH,15

# Target: AgSho1
# Test: as above
# Procedure, shortened: as §1
row,Binder,SPOT peptide array binding signal intensity
1,FLIKFTPKFPQSIDH,814

# Target: AgSla1-D1-D2
# Test: as above
# Procedure, shortened: as §1
row,Binder,SPOT peptide array binding signal intensity
1,FLIKFTPKFPQSIDH,524

# Target: AgSla1-D3
# Test: as above
# Procedure, shortened: as §1
row,Binder,SPOT peptide array binding signal intensity
1,FLIKFTPKFPQSIDH,33.8

# Target: CaAbp1-D1
# Test: as above
# Procedure, shortened: as §1
row,Binder,SPOT peptide array binding signal intensity
1,FLIKFTPKFPQSIDH,172

# Target: CaAbp1-D2
# Test: as above
# Procedure, shortened: as §1
row,Binder,SPOT peptide array binding signal intensity
1,FLIKFTPKFPQSIDH,120

# Target: CaBbc1
# Test: as above
# Procedure, shortened: as §1
row,Binder,SPOT peptide array binding signal intensity
1,FLIKFTPKFPQSIDH,75

# Target: CaBem1-D1
# Test: as above
# Procedure, shortened: as §1
row,Binder,SPOT peptide array binding signal intensity
1,FLIKFTPKFPQSIDH,103

# Target: CaBzz1-D1
# Test: as above
# Procedure, shortened: as §1
row,Binder,SPOT peptide array binding signal intensity
1,FLIKFTPKFPQSIDH,819

# Target: CaBzz1-D2
# Test: as above
# Procedure, shortened: as §1
row,Binder,SPOT peptide array binding signal intensity
1,FLIKFTPKFPQSIDH,281

# Target: CaCyk3
# Test: as above
# Procedure, shortened: as §1
row,Binder,SPOT peptide array binding signal intensity
1,FLIKFTPKFPQSIDH,136

# Target: CaFus1
# Test: as above
# Procedure, shortened: as §1
row,Binder,SPOT peptide array binding signal intensity
1,FLIKFTPKFPQSIDH,3550

# Target: CaHof1
# Test: as above
# Procedure, shortened: as §1
row,Binder,SPOT peptide array binding signal intensity
1,FLIKFTPKFPQSIDH,6.5

# Target: CaHse1
# Test: as above
# Procedure, shortened: as §1
row,Binder,SPOT peptide array binding signal intensity
1,FLIKFTPKFPQSIDH,588

# Target: CaLsb1
# Test: as above
# Procedure, shortened: as §1
row,Binder,SPOT peptide array binding signal intensity
1,FLIKFTPKFPQSIDH,10

# Target: CaLsb4
# Test: as above
# Procedure, shortened: as §1
row,Binder,SPOT peptide array binding signal intensity
1,FLIKFTPKFPQSIDH,299

# Target: CaMyo5
# Test: as above
# Procedure, shortened: as §1
row,Binder,SPOT peptide array binding signal intensity
1,FLIKFTPKFPQSIDH,94

# Target: CaNbp2
# Test: as above
# Procedure, shortened: as §1
row,Binder,SPOT peptide array binding signal intensity
1,FLIKFTPKFPQSIDH,1020

# Target: CaRvs167
# Test: as above
# Procedure, shortened: as §1
row,Binder,SPOT peptide array binding signal intensity
1,FLIKFTPKFPQSIDH,651

# Target: CaRvs167-3
# Test: as above
# Procedure, shortened: as §1
row,Binder,SPOT peptide array binding signal intensity
1,FLIKFTPKFPQSIDH,2160

# Target: CaSho1
# Test: as above
# Procedure, shortened: as §1
row,Binder,SPOT peptide array binding signal intensity
1,FLIKFTPKFPQSIDH,2110

# Target: CaSla1-D1-D2
# Test: as above
# Procedure, shortened: as §1
row,Binder,SPOT peptide array binding signal intensity
1,FLIKFTPKFPQSIDH,43

# Target: CaSla1-D3
# Test: as above
# Procedure, shortened: as §1
row,Binder,SPOT peptide array binding signal intensity
1,FLIKFTPKFPQSIDH,585

# Target: ScAbp1
# Test: as above
# Procedure, shortened: as §1
row,Binder,SPOT peptide array binding signal intensity
1,FLIKFTPKFPQSIDH,7
